# Measurements as given in PubChem BioAssay (EPA / NIEHS).
# Values joined by “and” are separate entries in the source; they are usually repeats but may differ in a detail not shown here. Identical values can stand only once. Inconclusive results are not listed. Some compounds were tested as several samples or in several runs, with calls that do not always agree. Active and inactive are the calls of the source. How the source made its calls: active means hit-call score of the fitted dose curve at least 0.9, where 1 is the maximum; inconclusive means response in the unintended direction; inactive means score below 0.9.
# Experiments:
# [1] = biological target: Estrogen receptor (Homo sapiens) + Estrogen receptor beta (Homo sapiens) (UniProt P03372+Q92731); test: OT_ER_ERaERb_1440: Odyssey Thera (OT) 24-hour HEK293T Protein-Complementation Assay for Estrogen Receptor-alpha/-beta Homodimer (AID 2283356);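 further: heteromer of ER alpha and ER beta binding domains; hits raise reporter fluorescence and both agonists and antagonists give an increase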
# How it was run: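 HEK293T stably expressing a PCA of ER alpha LBD (aa 310-547) and ER beta LBD (aa 263-489). After 24 h compound exposure, mean fluorescence intensity in nucleus (agonists) or nucleus and cytoplasm (antagonists) measured by laser scanning cytometry versus vehicle.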
# [2] = biological target: Estrogen receptor beta (Homo sapiens) (UniProt Q92731); test: OT_ER_ERbERb_0480: Odyssey Thera (OT) 8-hour HEK293T Protein-Complementation Assay for Estrogen Receptor-beta/-beta Homodimer (AID 2283357);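 further: active means signal gain over DMSO baseline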
# How it was run: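 Readout: increase in mean fluorescence intensity (nucleus for agonists; nucleus plus cytoplasm for antagonists) relative to DMSO, from a reporter-fragment complementation of human ER-beta LBD homodimer in HEK293T cells dosed 8 hours.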
# [3] = biological target: Nuclear receptor subfamily 1 group I member 2 (Homo sapiens) (UniProt O75469); test: NVS_NR_hPXR: NovaScreen (NVS) Nuclear Receptor Binding Assay for human Pregnane X Receptor (PXR) (AID 2283365);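 further: a drop in FRET signal versus DMSO baseline means the compound binds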
# How it was run: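 Cell-free TR-FRET binding assay with extracted human PXR protein, read 2 h after dosing. Primary screen run in duplicate at 25 uM, actives followed in concentration series; loss of signal fitted against DMSO baseline.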
# [4] = biological target: human Peroxisome Proliferator-activated Receptor alpha (PPARa), PPARA (gene 5465) (UniProt Q07869); test: NVS_NR_hPPARa: NovaScreen (NVS) Nuclear Receptor Binding Assay for human Peroxisome Proliferator-activated Receptor alpha (PPARa) (AID 2283359);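 further: activity means loss of TR-FRET signal versus DMSO baseline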
# How it was run: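 Cell-free binding assay with extracted human protein, read by TR-FRET 1 h after chemical dosing. Loss of signal relative to DMSO baseline indicates binding. Primary screen used duplicate single concentration (25 uM); actives followed up in concentration series.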
# [5] = biological target: human Thyroid Receptor Alpha (TRa), THRA (gene 7067) (UniProt P10827); test: NVS_NR_hTRa_Antagonist: NovaScreen (NVS) Nuclear Receptor Binding Assay for human Thyroid Receptor Alpha Antagonism (TRa) (AID 2283362);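 further: activity is loss of signal relative to DMSO baseline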
# How it was run: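 Cell-free AlphaLISA chemiluminescent binding read 1 h after dosing, antagonist mode; signal loss versus DMSO baseline. Primary screen in duplicate at 25 uM, then concentration series for actives.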
# [6] = biological target: human Dopamine Transporter (DAT), SLC6A3 (gene 6531) (UniProt Q01959); test: NVS_TR_hDAT: NovaScreen (NVS) Transporter Assay for human Dopamine Transporter (DAT) (AID 2283374);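 further: activity means loss of bound radioligand signal relative to DMSO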
# How it was run: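 Cell-free radioligand binding to extracted human DAT protein, read 1 h after dosing by filter-based scintillation counting. Loss of specific binding scored against DMSO baseline; primary screen in duplicate at 25 uM, actives then run in concentration series.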
# [7] = biological target: Retinoic acid receptor alpha (Homo sapiens) (UniProt P10276); test: NVS_NR_hRAR_Antagonist: NovaScreen (NVS) Nuclear Receptor Binding Assay for human Retinoic Acid Alpha Receptor Antagonism (RAR) (AID 2283358)
# How it was run: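 Cell-free TR-FRET binding assay on extracted receptor protein, run in antagonist mode; signal read 2 hours after chemical dosing. Loss of signal was fitted relative to DMSO baseline. Screened at 25 uM in duplicate, actives followed up in concentration series.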
# [8] = biological target: Glucocorticoid receptor (Homo sapiens) (UniProt P04150); test: NVS_NR_hGR: NovaScreen (NVS) Nuclear Receptor Binding Assay for human Glucocorticoid Receptor (GR) (AID 2283363);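 further: activity is loss of specific radioligand binding signal relative to DMSO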
# How it was run: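 Cell-free radioligand binding with extracted receptor protein, read by filter-based scintillation counting 16 hours after dosing. Loss of specific signal versus DMSO baseline was scored. Primary screen ran in duplicate at 25 uM; actives were followed up in concentration series.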
# [9] = biological target: rat Androgen Receptor (AR), Ar (gene 24208) (UniProt P15207); test: NVS_NR_rAR: NovaScreen (NVS) Nuclear Receptor Binding Assay for rat Androgen Receptor (AR) (AID 2283366)
# How it was run: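 Cell-free radioligand binding on extracts of prostate from testosterone-pretreated rats, read by filter-based scintillation counting 18 h after dosing. Loss of bound signal fitted positively versus DMSO; primary screen in duplicate at 25 uM, actives followed up in concentration series.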
# [10] = biological target: rat Mineralocorticoid Receptor (MR), Nr3c2 (gene 25672) (UniProt P22199); test: NVS_NR_rMR: NovaScreen (NVS) Nuclear Receptor Binding Assay for rat Mineralocorticoid Receptor (MR) (AID 2283355)
# How it was run: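 Cell-free radioligand binding to MR in adrenalectomized rat brain supernatant, scintillation counted 24 h after dosing. Loss of signal versus DMSO baseline marks displacement. Primary screen in duplicate at 25 uM; actives retested as concentration series.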
# PGR (gene 5241) = PGR (gene 5241) (UniProt P06401); test: NVS_NR_hPR: NovaScreen (NVS) Nuclear Receptor Binding Assay for human Progestron Receptor (PR) (AID 2283360);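 further: active means loss of bound radioligand signal versus DMSO baseline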
# How it was run: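 T47D-derived receptor preparation, cell-free, with tritiated or iodinated radioligand displacement measured by scintillation 18 h post-dosing. Single 25 uM duplicate screen, then concentration series; signal loss relative to DMSO.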
# [11] = test system: guinea pig Dopamine Transporter (DAT), gene 100714898; test: NVS_TR_gDAT: NovaScreen (NVS) Transporter Assay for guinea pig Dopamine Transporter (DAT) (AID 2283369);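 further: active compounds lower bound radioligand signal relative to DMSO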
# How it was run: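 Guinea pig striatal membranes, cell-free radioligand binding with filter-based scintillation counting, read 2 h after dosing. Loss of signal versus DMSO baseline; single-concentration primary (25 uM) then concentration-response up to 50 uM.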
# [12] = biological target: Norway rat Vesicular Monoamine Transporter (VMAT2), neurotransmitter transporter, Slc18a2 (gene 25549) (UniProt Q01827); test: NVS_TR_rVMAT2: NovaScreen (NVS) Transporter Assay for Norway rat Vesicular Monoamine Transporter (VMAT2), neurotransmitter transporter (AID 2283376);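 further: actives lower the bound radioligand signal below the DMSO level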
# How it was run: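 Rat forebrain tissue preparation used in a cell-free radioligand binding format; displacement read by filter-based scintillation counting 1 hour after dosing. Primary screen in duplicate at 25 uM, actives then run in concentration series; loss of signal versus DMSO baseline.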
# [13] = biological target: human Adenosine Transporter (Adot), SLC29A1 (gene 2030) (UniProt Q99808); test: NVS_TR_hAdoT: NovaScreen (NVS) Transporter Assay for human Adenosine Transporter (Adot) (AID 2283368)
# How it was run: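 U937-derived membranes, cell-free radioligand binding, filter scintillation 1 h after dosing. 25 uM duplicate screen; hits (e.g. 30% inhibition) run in concentration-response up to 50 uM; loss of signal versus DMSO.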
# [14] = biological target: Peroxisome proliferator-activated receptor gamma (Homo sapiens) (UniProt P37231); test: NVS_NR_hPPARg: NovaScreen (NVS) Nuclear Receptor Binding Assay for human Peroxisome Proliferator-activated Receptor gamma (PPARg) (AID 2283370)
# How it was run: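 Cell-free fluorescence polarization binding to human PPARg protein, read 2 h after dosing. Primary screen in duplicate at 25 uM, actives followed in concentration series; loss of signal relative to DMSO scored.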
# [15] = biological target: human Serotonin Transporter (SERT), SLC6A4 (gene 6532) (UniProt P31645); test: NVS_TR_hSERT: NovaScreen (NVS) Transporter Assay for human Serotonin Transporter (SERT) (AID 2283372)
# How it was run: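 Radioligand binding to native SERT in human platelet membranes, read by filter-based scintillation counting 1 h after dosing. Primary screen in duplicate at 25 uM; actives followed up in concentration series; loss of signal versus DMSO baseline.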
# [16] = test system: rat Norepinephrine Transporter (NET), gene 83511; test: NVS_TR_rNET: NovaScreen (NVS) Transporter Assay for rat Norepinephrine Transporter (NET) (AID 2283373)
# How it was run: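 Rat forebrain membranes; radioligand binding measured by filter-based scintillation counting 1 hour after dosing. Loss of specific binding versus DMSO baseline scored; primary screen in duplicate at 25 uM, actives followed up in concentration series.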
# [17] = biological target: rat Serotonin Transporter (SERT), Slc6a4 (gene 25553) (UniProt P31652); test: NVS_TR_rSERT: NovaScreen (NVS) Transporter Assay for rat Serotonin Transporter (SERT) (AID 2283375)
# How it was run: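 Rat forebrain membranes; radioligand displacement at SERT read by filter-based scintillation counting, 1 h after dosing. Screened in duplicate at 25 uM, actives then run in concentration series; loss of signal versus DMSO baseline.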
# [18] = biological target: Retinoic acid receptor alpha (Homo sapiens) (UniProt P10276); test: NVS_NR_hRARa_Agonist: NovaScreen (NVS) Nuclear Receptor Binding Assay for human Retinoic Acid Alpha Receptor Agonism (RAR) (AID 2283361)
# How it was run: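 Cell-free TR-FRET binding read-out with extracted human RARα protein, read 2 h after compound addition. Gain of signal scored against DMSO baseline. Primary screen at a single 25 uM in duplicate; actives then retested in concentration series.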
# rat Androgen Receptor (AR), Ar (gene 24208), sequence (P15207 whole entry, looked up): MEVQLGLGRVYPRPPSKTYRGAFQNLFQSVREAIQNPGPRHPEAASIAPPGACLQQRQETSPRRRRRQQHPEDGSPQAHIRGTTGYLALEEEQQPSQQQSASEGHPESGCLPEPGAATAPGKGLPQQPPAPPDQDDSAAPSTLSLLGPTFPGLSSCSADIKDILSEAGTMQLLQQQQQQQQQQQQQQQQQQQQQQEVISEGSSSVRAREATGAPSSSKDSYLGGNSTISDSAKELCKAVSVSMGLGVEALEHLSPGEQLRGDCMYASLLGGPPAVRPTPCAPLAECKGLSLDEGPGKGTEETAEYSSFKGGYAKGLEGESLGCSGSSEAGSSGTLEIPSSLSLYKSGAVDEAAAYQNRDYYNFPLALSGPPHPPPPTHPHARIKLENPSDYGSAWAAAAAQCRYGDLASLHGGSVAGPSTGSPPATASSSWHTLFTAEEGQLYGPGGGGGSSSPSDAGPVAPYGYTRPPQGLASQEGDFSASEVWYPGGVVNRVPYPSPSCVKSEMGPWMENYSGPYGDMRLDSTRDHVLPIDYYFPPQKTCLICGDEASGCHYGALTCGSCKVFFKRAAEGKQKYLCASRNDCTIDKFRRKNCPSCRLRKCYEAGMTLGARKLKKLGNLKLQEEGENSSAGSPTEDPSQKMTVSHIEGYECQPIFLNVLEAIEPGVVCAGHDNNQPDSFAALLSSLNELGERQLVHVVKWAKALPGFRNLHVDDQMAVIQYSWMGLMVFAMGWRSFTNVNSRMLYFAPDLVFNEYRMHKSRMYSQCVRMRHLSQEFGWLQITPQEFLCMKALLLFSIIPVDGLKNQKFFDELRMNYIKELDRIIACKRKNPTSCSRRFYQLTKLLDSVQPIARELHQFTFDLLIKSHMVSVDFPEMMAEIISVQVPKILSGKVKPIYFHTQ
# Estrogen receptor beta (Homo sapiens), sequence (Q92731 whole entry, looked up, the tested form may be a part): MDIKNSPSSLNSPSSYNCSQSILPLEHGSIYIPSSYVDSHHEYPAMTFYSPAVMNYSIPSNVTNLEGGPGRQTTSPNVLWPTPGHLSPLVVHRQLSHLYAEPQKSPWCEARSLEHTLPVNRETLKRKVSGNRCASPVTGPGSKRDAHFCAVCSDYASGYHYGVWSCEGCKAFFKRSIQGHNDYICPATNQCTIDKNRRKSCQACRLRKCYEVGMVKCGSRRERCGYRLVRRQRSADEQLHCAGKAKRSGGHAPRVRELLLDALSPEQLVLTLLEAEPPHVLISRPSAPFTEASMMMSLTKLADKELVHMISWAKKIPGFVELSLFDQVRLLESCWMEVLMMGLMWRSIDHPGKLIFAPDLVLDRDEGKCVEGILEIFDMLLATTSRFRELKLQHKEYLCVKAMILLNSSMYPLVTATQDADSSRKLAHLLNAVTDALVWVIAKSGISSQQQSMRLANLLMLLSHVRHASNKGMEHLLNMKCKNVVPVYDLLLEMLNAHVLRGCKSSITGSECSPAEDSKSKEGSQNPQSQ
# human Adenosine Transporter (Adot), SLC29A1 (gene 2030), sequence (Q99808 whole entry, looked up): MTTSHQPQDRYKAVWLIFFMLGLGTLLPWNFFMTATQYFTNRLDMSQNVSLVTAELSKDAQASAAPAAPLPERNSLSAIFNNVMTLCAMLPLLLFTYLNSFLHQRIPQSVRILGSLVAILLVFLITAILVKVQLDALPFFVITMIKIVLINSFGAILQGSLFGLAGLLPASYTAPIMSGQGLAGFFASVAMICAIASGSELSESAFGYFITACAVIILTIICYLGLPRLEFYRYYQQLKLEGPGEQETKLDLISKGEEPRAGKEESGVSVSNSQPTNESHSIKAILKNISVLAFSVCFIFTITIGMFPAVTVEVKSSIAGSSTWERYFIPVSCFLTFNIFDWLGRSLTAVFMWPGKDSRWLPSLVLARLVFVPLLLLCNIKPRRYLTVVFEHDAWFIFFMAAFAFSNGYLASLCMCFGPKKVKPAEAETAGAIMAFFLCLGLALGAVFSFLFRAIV
# human Peroxisome Proliferator-activated Receptor alpha (PPARa), PPARA (gene 5465), sequence (Q07869 whole entry, looked up): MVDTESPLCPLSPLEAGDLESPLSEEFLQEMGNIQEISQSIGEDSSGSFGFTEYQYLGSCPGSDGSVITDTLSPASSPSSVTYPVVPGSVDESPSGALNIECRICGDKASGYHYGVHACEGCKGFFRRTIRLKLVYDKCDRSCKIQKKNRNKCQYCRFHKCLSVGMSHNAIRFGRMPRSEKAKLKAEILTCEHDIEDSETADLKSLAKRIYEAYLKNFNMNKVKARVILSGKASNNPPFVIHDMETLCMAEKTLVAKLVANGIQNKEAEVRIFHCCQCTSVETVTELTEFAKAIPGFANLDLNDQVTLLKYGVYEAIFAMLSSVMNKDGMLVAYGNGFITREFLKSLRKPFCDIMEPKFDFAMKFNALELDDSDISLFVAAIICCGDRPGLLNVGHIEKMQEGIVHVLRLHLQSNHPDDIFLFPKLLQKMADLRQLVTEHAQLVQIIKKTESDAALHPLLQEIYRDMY
# Nuclear receptor subfamily 1 group I member 2 (Homo sapiens), sequence (O75469 whole entry, looked up): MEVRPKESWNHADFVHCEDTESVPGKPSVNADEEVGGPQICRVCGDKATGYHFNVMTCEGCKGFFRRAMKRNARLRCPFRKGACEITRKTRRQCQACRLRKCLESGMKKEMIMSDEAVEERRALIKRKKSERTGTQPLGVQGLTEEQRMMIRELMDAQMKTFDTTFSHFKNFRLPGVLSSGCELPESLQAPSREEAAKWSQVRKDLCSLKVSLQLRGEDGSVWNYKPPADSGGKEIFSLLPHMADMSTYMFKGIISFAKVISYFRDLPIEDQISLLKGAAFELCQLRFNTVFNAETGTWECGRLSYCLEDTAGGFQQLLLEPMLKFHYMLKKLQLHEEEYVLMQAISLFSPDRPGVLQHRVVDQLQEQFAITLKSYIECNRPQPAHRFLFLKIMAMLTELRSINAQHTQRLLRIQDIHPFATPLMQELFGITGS
# human Dopamine Transporter (DAT), SLC6A3 (gene 6531), sequence (Q01959 whole entry, looked up): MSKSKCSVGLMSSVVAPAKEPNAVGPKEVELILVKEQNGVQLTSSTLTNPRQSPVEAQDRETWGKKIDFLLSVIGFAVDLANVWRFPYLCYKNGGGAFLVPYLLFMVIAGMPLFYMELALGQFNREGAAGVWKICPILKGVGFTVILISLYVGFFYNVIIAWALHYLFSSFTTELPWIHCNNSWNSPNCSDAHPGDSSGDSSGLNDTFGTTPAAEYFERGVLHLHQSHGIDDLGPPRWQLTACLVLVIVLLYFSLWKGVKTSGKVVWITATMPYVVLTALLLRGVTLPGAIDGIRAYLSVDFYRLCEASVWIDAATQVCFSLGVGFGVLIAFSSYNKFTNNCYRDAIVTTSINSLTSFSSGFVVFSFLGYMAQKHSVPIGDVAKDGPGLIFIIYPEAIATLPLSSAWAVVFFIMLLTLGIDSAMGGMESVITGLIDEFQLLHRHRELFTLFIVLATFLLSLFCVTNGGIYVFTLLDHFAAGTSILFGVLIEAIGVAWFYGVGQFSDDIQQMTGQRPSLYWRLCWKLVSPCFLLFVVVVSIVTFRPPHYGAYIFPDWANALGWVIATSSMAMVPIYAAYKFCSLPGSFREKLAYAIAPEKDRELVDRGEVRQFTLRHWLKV
# human Thyroid Receptor Alpha (TRa), THRA (gene 7067), sequence (P10827 whole entry, looked up): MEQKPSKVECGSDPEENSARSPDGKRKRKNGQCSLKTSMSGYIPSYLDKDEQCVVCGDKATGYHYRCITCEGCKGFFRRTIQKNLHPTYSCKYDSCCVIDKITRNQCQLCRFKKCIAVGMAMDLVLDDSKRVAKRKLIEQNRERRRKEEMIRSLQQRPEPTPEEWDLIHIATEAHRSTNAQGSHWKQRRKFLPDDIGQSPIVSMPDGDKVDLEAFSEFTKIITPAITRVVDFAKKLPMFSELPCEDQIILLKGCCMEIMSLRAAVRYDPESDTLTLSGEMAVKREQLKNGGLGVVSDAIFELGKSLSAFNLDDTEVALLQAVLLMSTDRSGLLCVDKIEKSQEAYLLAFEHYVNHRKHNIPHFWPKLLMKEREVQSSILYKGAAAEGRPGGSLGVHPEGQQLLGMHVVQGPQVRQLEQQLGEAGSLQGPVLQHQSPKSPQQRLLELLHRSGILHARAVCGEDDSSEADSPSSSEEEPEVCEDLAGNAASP
# Estrogen receptor (Homo sapiens) + Estrogen receptor beta (Homo sapiens), sequence (P03372 whole entry, looked up, the tested form may be a part): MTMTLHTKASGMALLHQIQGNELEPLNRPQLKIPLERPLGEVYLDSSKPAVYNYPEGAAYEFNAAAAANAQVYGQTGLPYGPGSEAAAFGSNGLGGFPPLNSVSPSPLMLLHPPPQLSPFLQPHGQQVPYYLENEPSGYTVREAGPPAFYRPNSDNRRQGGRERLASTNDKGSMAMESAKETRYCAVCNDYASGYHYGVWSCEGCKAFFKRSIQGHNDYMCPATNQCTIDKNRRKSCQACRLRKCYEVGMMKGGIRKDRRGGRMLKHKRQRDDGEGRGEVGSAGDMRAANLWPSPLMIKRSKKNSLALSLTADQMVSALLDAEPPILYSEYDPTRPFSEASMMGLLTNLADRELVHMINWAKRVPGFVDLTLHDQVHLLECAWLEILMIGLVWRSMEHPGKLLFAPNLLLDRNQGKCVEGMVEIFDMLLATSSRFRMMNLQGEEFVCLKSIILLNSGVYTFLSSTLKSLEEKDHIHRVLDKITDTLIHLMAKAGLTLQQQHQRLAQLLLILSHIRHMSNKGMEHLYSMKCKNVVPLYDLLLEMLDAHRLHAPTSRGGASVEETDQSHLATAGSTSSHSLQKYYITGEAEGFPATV
# Estrogen receptor (Homo sapiens) + Estrogen receptor beta (Homo sapiens), sequence (Q92731 whole entry, looked up, the tested form may be a part): as the sequence (Q92731 whole entry, looked up, the tested form may be a part) above
compound,measurement,setting,value
C=C(C)C#N,outcome,[1],inactive
same,outcome,[2],inactive
Fc1ccc(C2(Cn3cncn3)OC2c2ccccc2Cl)cc1 (stereo not drawn),AC50,[1],27.3 µM (active)
same,AC50,[2],14.9 µM (active)
same,outcome,[3],inactive
CC(C)(c1ccccc1)c1ccc(O)c(C(C)(C)c2ccccc2)c1,AC50,[1],12 µM (active)
same,AC50,[2],2.61 µM (active)
same,outcome,[4],inactive
same,outcome,[5],inactive
same,outcome,[3],inactive
same,outcome,[6],inactive
BrCCBr,outcome,[1],inactive
same,outcome,[2],inactive
Cl/C=C\C[N+]12CN3CN(CN(C3)C1)C2,AC50,[1],11.6 µM (active)
same,outcome,[2],inactive
Clc1ccc(COC(Cn2ccnc2)c2ccc(Cl)cc2Cl)cc1 (stereo not drawn),AC50,[1],11.8 µM (active)
same,outcome,[2],inactive
same,AC50,[7],16.2 µM (active)
same,AC50,[4],39.8 µM (active)
same,outcome,[5],inactive
same,AC50,[8],2.3 µM (active)
same,AC50,[3],9.83 µM (active)
same,AC50,[9],6.9 µM (active)
COc1cc(OC)nc(NC(=O)NS(=O)(=O)c2ncccc2C(=O)N(C)C)n1,outcome,[1],inactive
same,outcome,[2],inactive
same,outcome,[3],inactive
Cc1ccc(N)cc1Cl,AC50,[1],15.3 µM (active)
same,outcome,[2],inactive
CC(C)(C)CC(C)(C)c1ccc(O)cc1,outcome,[10],inactive
same,AC50,[2],817 nM (active) and 676 nM (active) and 702 nM (active)
same,AC50,PGR (gene 5241),10.8 µM (active)
same,AC50,[8],4.67 µM (active) and 15.9 µM (active) and 7.33 µM (active)
same,outcome,[9],inactive
same,outcome,[11],inactive
same,AC50,[6],15.1 µM (active)
same,outcome,[12],inactive
C=C(C)C(=O)[O][Sn]([CH2]CCC)([CH2]CCC)[CH2]CCC,outcome,[1],inactive
same,outcome,[2],inactive
same,outcome,[4],inactive
same,AC50,PGR (gene 5241),3.42 µM (active)
same,AC50,[8],1.15 µM (active)
same,outcome,[3],inactive
same,AC50,[13],36.7 µM (active)
same,AC50,[11],19.9 µM (active)
same,AC50,[14],1.62 µM (active)
same,AC50,[15],8.9 µM (active)
same,AC50,[16],25 µM (active)
same,AC50,[6],2.82 µM (active)
same,AC50,[17],4.15 µM (active)
same,AC50,[12],4.76 µM (active)
Clc1ccc(C2(Cn3cncn3)CC(Br)CO2)c(Cl)c1 (stereo not drawn),AC50,[1],56.4 µM (active)
same,outcome,[2],inactive
same,outcome,[5],inactive
same,AC50,[8],6.23 µM (active)
same,AC50,[3],19.8 µM (active)
same,outcome,[14],inactive
O=C(OC1CCCCC1)c1ccccc1C(=O)OC1CCCCC1,outcome,[10],inactive
same,outcome,[14],inactive
COP(=S)(OC)Oc1ccc(Sc2ccc(OP(=S)(OC)OC)cc2)cc1,AC50,[1],48.4 µM (active)
same,outcome,[2],inactive
same,AC50,[4],12.7 µM (active)
same,AC50,[9],16.1 µM (active)
same,outcome,[9],inactive
same,AC50,[14],0.13 µM (active)
same,outcome,[14],inactive
C=CC(=O)OCCCCCC(C)C,outcome,[1],inactive
same,outcome,[2],inactive
CC(C#N)CCC#N (stereo not drawn),outcome,[1],inactive
same,outcome,[2],inactive
same,outcome,[3],inactive
CC(C)c1cccc(C(C)C)c1O,outcome,[1],inactive
same,outcome,[2],inactive
NNC(=S)NN,outcome,[1],inactive
same,outcome,[2],inactive
same,AC50,[5],25.4 µM (active)
same,outcome,[3],inactive
CC(=O)[O][Hg][c]1ccccc1,outcome,[1],inactive
same,outcome,[2],inactive
same,AC50,[3],5.37 µM (active)
same,AC50,[13],11.8 µM (active)
same,AC50,[6],12.4 µM (active)
COc1cc(-c2ccc(N)c(OC)c2)ccc1N,outcome,[10],inactive
same,AC50,[4],14.1 µM (active)
same,outcome,[4],inactive
same,outcome,[18],inactive
same,AC50,[13],14.2 µM (active)
same,outcome,[14],inactive
same,outcome,[16],inactive
CCOC(=O)Nc1cccc(OC(=O)Nc2ccccc2)c1,outcome,[1],inactive
same,outcome,[2],inactive
CC1(C)Cc2cccc(O)c2O1,outcome,[1],inactive
same,outcome,[2],inactive
same,outcome,[3],inactive
Cc1ccc2ccccc2c1C,outcome,[1],inactive
same,outcome,[2],inactive
c1cc[c]([Hg][c]2ccccc2)cc1,outcome,[1],inactive
N#CN=C(N)N,outcome,[1],inactive
same,outcome,[2],inactive
O=S(=O)(c1ccc(Cl)cc1)c1ccc(Cl)cc1,outcome,[1],inactive
same,outcome,[2],inactive
OCc1ccco1,outcome,[1],inactive
same,outcome,[2],inactive
same,outcome,[3],inactive
CC(C)C1CCC(Cc2ccc(Cl)cc2)C1(O)Cn1cncn1 (stereo not drawn),AC50,[1],11.7 µM (active)
same,outcome,[2],inactive
same,AC50,[8],5.7 µM (active)
same,AC50,[3],15.5 µM (active)
same,outcome,[14],inactive
